Consider seven compounds from PubChem BioAssay (NCATS).

Assay [1] can be described thus: Cell Viability - MRC5 (AID 434; calls by dose curve;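 also: potency is read from the fitted curve at half-maximal effect; cells exposed to compound for 40 hours at 37 °C; potency reflects cytotoxicity seen as loss of intracellular ATP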). Conditions: MRC5 lung fibroblast viability, qHTS. Summed up:
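MRC5 normal human lung fibroblasts (1500/well) were treated with compounds for 40 hr at 37 °C in complete medium, and viable cells were measured as intracellular ATP by CellTiter-Glo luminescence. AC50 came from Hill fits, normalized to DMSO and 100 uM tamoxifen.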
For orientation: Quantitative high-throughput screening tests each substance at several concentrations.

The nature of assay [2]: Cell Viability - LYMP1-003 - Assay at 40 hr (AID 964). Also: % is scaled to controls: 0 for no effect and ±100 for the full control effect; nearly all actives have a fitted effect of over 60% in size. Conditions: LYMP1-003 lymphoblastoid viability; series mostly up to 92.2 µM. Summed up: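 Cells were seeded at 2500 per well and incubated 5 hr at 37 C. Compounds were added across a concentration series and left 40 hr at 37 C. CellTiter-Glo was added for 30 min at room temperature before luminescence reading.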
Assay [3] can be described thus: Cell Viability - LYMP2-009 (AID 968). Also: nearly all actives have a fitted effect of over 55% in size. Also: potency is read from the fitted curve at half-maximal effect. The settings on record: LYMP2-009 lymphoblastoid cell viability; series mostly up to 92.2 µM.
Assay [4] in a line: Cell Viability - LYMP2-011 (AID 969). Also: nearly all actives have a fitted effect of over 60% in size. Also: potency is read from the fitted curve at half-maximal effect. The settings on record: LYMP2-011 lymphoblastoid cells viability; series mostly up to 92.2 µM. Summed up: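 2500 cells/well, 5 hr 37 C; compound added, 24 hr 37 C; CellTiter-Glo 30 min RT; luminescence. qHTS concentration-response, Hill-equation AC50. Tetraoctylammonium bromide positive control.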
A short description of assay [5]: Cell Viability - LYMP2-017 (AID 972). Also: nearly all actives have a fitted effect of over 55% in size. Also: potency is read from the fitted curve at half-maximal effect. The settings on record: LYMP2-017 lymphoblastoid cell viability; series mostly up to 92.2 µM. Summed up: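 2500 cells/well, 5 h 37 C; cpd 24 h 37 C in complete medium; CellTiter-Glo, 30 min RT; luminescence (ATP). AC50 via Hill fit, qHTS.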
A short description of assay [6]: Cell Viability - LYMP2-021 (AID 974).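 Also: compound exposure lasts 24 hours at 37 °C; nearly all actives have a fitted effect of over 55% in size.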 Also: potency is read from the fitted curve at half-maximal effect. Conditions: LYMP2-021 lymphoblastoid cells viability; series mostly up to 92.2 µM. Summed up:
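Plate 2500 lymphoblastoid cells per well and incubate 5 hr at 37 C. Add compounds over a concentration range and incubate 24 hr at 37 C. Add CellTiter-Glo, wait 30 min at room temperature, read luminescence.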

Assay [7] is described as follows: Cell Viability - LYMP2-025 (AID 976).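 Also: plate controls were DMSO only for no effect and tetraoctylammonium bromide control for full effect.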 The settings on record: LYMP2-025 lymphoblastoid cell viability; series mostly up to 92.2 µM. Summed up:
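Seed 2500 LYMP2-025 cells/well; 5 hr at 37 C; add compound; 24 hr at 37 C; add CellTiter-Glo; 30 min RT; read luminescence. AC50 from Hill-modelled concentration-response.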

Assay [8] can be described thus: Cell Viability - LYMP2-006 (AID 978). Also: nearly all actives have a fitted effect of over 60% in size. Also: potency is read from the fitted curve at half-maximal effect. Conditions: LYMP2-006 lymphoblastoid cell viability, qHTS; series mostly up to 92.2 µM. Summed up:
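Human lymphoblastoid cells, 2500 per well, were preincubated 5 hr at 37 C, then exposed to compounds for 24 hr at 37 C in complete medium. Viability was read as intracellular ATP by CellTiter-Glo luminescence; AC50 from Hill-equation fits of qHTS concentration-response data.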

Assay [9] is described as follows: Cell Viability - LYMP2-007 (AID 979).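 Also: cells exposed to compound for 24 h before reading; nearly all actives have a fitted effect of over 60% in size.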 Also: potency is read from the fitted curve at half-maximal effect. The settings on record: LYMP2-007 lymphoblastoid cell viability; series mostly up to 92.2 µM. Summed up: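 Luminescent ATP signal (CellTiter-Glo) serves as the viability read-out after 24 hr compound treatment of lymphoblastoid cells in complete medium at 37 C. Concentration-response data were fitted to the Hill equation to give AC50 values.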

Assay [10] can be described thus: Cell Viability - LYMP2-018 (AID 985).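 Also: compound exposure lasted 24 hr at 37 °C; plate controls were DMSO only for no effect and tetraoctylammonium bromide at 92 µM for full effect; nearly all actives have a fitted effect of over 50% in size.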 The settings on record: LYMP2-018 lymphoblastoid cells, viability (qHTS); series mostly up to 92.2 µM. Summed up: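 Luminescent ATP signal (CellTiter-Glo, read after 30 min at room temperature) reports viable cells after 24 hr compound treatment at 37 C. Concentration-response data were fitted to the standard Hill equation for AC50.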

Assay [11] is described as follows: Cell Viability - LYMP2-024 (AID 988). Also: nearly all actives have a fitted effect of over 60% in size. Also: potency is read from the fitted curve at half-maximal effect. Conditions: LYMP2-024 lymphoblastoid cell viability; series mostly up to 92.2 µM. Summed up:
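Steps: seed 2500 cells/well, 5 hr 37 C; add compound, 24 hr 37 C; add CellTiter-Glo, 30 min room temperature; read luminescence. AC50 derived by Hill modelling of concentration-dependent ATP loss.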

A short description of assay [12]: qHTS assay for small molecule activators of the nuclear factor-kappa B (NF-kB) signaling pathway (AID 651749; active = well fitted activation curve with a large enough effect in the signal ratio; the % refers to the signal ratio; also: % of control where 0% means no effect). Conditions: NF-kB-bla ME-180 cells, beta-lactamase FRET ratio, 16 h; stronger effect = higher value. Summed up:
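Screening used 2,000 ME-180 reporter cells per well exposed to pinned compound (23 nL) or DMSO; after 16 hr at 37C, beta-lactamase expression under NF-kB control was assessed through FRET.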

Assay [13] can be described thus: qHTS assay for small molecule antagonists of the retinoid-related orphan receptor gamma (ROR-gamma) signaling pathway - cell viability counter screen (AID 720652; active = well fitted curve in the direction sought with a large enough effect in the repeat runs; an effect the other way counts as inactive or inconclusive;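 also: compound exposure lasted 16 hr before ATP read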; also: potency is read from the fitted curve at half-maximal effect). Conditions: RORgamma reporter cell line viability counter screen; series mostly up to 92.2 µM. Summed up:
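Luminescence from CellTiter-Glo after 30 min at room temperature reported cellular ATP as the cytotoxicity measure. Cells were the CHO reporter line with doxycycline-induced ROR-gamma expression, exposed to compound for 16 hr at 37 C.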

The target in assay [14] is Nuclear receptor subfamily 1 group I member 2 (Rattus norvegicus) (UniProt Q9R1A7). Kind of assay: qHTS assay for small molecule activators of the rat pregnane X receptor (rPXR) signaling pathway (AID 651751; call rule not given here; also: 0% is about no effect). The settings on record: rPXR reporter cells, luciferase (One-Glo), 24 h.
Assay [15] can be described thus: qHTS assay for small molecule activators of the human pregnane X receptor (PXR) signaling pathway (AID 720659; call rule not given here; also: 0% is about no effect). The settings on record: DPX-2 HepG2 CYP3A4-luciferase, 24 h; series mostly up to 92.3 µM.
The target in assay [16] is Mitogen-activated protein kinase 10 (Mus musculus) (UniProt Q61831). Kind of assay: JNK3 AlphaScreen Assay (AID 530; active = well fitted curve in either direction with a large enough effect, not every such curve was filed as active;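 also: kinase came from lysate of stimulated human HepG2 cells; signal reports phosphorylation of biotinylated GST-cJun 1-79 at Ser73 with 10 µM ATP; % is scaled to controls: 0 for no effect and ±100 for the full control effect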). Conditions: JNK3 lysate, c-Jun phosphorylation; series mostly up to 57.1 µM. Summed up:
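Inhibitors reduce antibody binding to phosphorylated biotin-cJun, lowering AlphaScreen luminescence. Lysates from HepG2 cells pre-activated by IL-1beta plus TNF-alpha supplied JNK3; compounds were titrated.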
In general terms: In Alpha technology, singlet oxygen from a donor bead excites a nearby acceptor bead.

The nature of assay [17]: Cellular Toxicity (caspase-3) H-4-II-E (AID 663). Also: potency is read from the fitted curve at half-maximal effect.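 As to caspase-3 activation: cells exposed to compound for 16 hr before readout; 0% = DMSO basal and 100% = 100 µM tamoxifen.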 The settings on record: H-4-II-E rat hepatoma; Potency: caspase-3 activation; series mostly up to 92.2 µM. Summed up:
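Luminescence from caspase-cleaved aminoluciferin substrate, read 20 min after reagent addition, reports caspase 3/7 activation in rat H-4-II-E cells after 16 hr compound exposure. Normalized to DMSO (basal) and 100 uM tamoxifen (100%); AC50 from Hill fits.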

Assay [18] in a line: MultiTox-Fluor Cytotoxicity Assay - LYMP1-002 - Live Cells (AID 955). Also: % is scaled to controls: 0 for no effect and ±100 for the full control effect. The settings on record: LYMP1-002 lymphoblastoid live-cell protease fluorescence viability; series mostly up to 46.1 µM. Summed up: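 Read-out is live-cell protease activity (cell-permeant GF-AFC substrate, fluorescence Ex/Em=405/510), where a decrease indicates acute toxicity. Human lymphoblastoid cells were treated 16 hours at 37 C in a concentration series, and AC50 values came from standard Hill modelling.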

A short description of assay [19]: MultiTox-Fluor Cytotoxicity Assay - LYMP1-003 - Live Cells (AID 962).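 Also: 0% = DMSO only and full loss = 92 µM tetraoctylammonium bromide; cytotoxic hits lower the live-cell protease signal.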 Conditions: LYMP1-003 lymphoblastoid cells, MultiTox-Fluor live-cell protease fluorescence; series mostly up to 92.2 µM. Summed up:
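qHTS, 1536-well; 2500 cells/well LYMP1-003; 5 hr 37 C settle; cpd 16 hr 37 C; MultiTox-Fluor reagent 60 min RT; live-cell protease fluor. 405/510; Hill-fit AC50; tetraoctylammonium bromide pos. ctrl.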

Assay [20] is described as follows: Cell Viability - HUV-EC-C (AID 542).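 Also: cells exposed to compound for 40 hours; % is scaled to controls: 0 for no effect and ±100 for the full control effect; nearly all actives have a fitted effect of over 35% in size.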 The settings on record: HUV-EC-C endothelial cell viability, qHTS; series mostly up to 92.2 µM. Summed up: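 qHTS cytotoxicity: HUV-EC-C, 1000 cells/well, 5 hr settle, compound 40 hr 37 °C, CellTiter-Glo, luminescence. AC50 via Hill equation.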

Several values for one entry are separate records, joined by “and”; a condition that tells them apart may be missing. Equal values may be shown once. Values without a mark were called inactive. Records with an inconclusive call do not appear. Activity calls are given as the source filed them. Unless noted, calls follow the shape of the dose curve; as a rule, active = well fitted curve in the direction sought with a large enough effect; inconclusive = small, poorly fitted or top-dose-only effect, or another doubt; inactive = no such curve, though single readings can be large; an effect the other way counts as inactive or inconclusive.

Chain of Nuclear receptor subfamily 1 group I member 2 (Rattus norvegicus) (Q9R1A7 whole entry, looked up): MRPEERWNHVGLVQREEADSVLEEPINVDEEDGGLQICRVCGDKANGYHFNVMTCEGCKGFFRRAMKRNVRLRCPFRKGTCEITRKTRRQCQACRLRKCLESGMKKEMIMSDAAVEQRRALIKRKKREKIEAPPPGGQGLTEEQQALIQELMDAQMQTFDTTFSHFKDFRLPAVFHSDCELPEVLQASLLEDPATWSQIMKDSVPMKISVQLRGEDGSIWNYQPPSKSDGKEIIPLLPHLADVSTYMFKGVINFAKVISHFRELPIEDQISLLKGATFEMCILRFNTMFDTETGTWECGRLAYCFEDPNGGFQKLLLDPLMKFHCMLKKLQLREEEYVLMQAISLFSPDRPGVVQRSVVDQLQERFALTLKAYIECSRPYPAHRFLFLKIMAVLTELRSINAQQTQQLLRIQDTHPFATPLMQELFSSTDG

For the compound `C=CCCC#N`, in [1], the Potency was over 92 µM. Besides, the Potency entry in assay [2], in [3], in assay [4], in assay [5], in assay [6] and in assay [7] was “inactive” each time. Besides, the Potency result in assay [8], in [9], in assay [10], in assay [11] and in assay [13] was “inactive” in each case. Further, the activation in [12] was 0.189%. For the same compound, the max response in assay [14] is -6.54%. In addition, in assay [15], the compound was classed as inactive.
For `O=[N+]([O-])/C=C/c1ccccc1`, the Potency entry in [16] and in assay [2] was “inactive” each time. The Potency in assay [17] is 6.31 µM (active); in [3] it was 50.1 µM (active); in [4], 50.1 µM (active); in assay [5] it was 50.1 µM (active); in assay [6], 39.8 µM (active); in [8], 39.8 µM (active). In addition, the Potency in assay [9] was 31.6 µM (active); in assay [11], 39.8 µM (active); in assay [13] it was 37.6 µM (active). Besides, the result in assay [18] and in [19] was inactive. In [12], the activation was -0.835%.
As for `CCCCC#N`, in assay [1], the Potency is over 92 µM. Moreover, the Potency entry in assay [16], in assay [20], in assay [2], in assay [3], in assay [5] and in assay [6] was “inactive” in each case. Further, the Potency entry in [7], in assay [8], in assay [9], in [10], in assay [11] and in assay [13] was “inactive” in each case. In addition, the compound was called inactive in assay [18], in [19] and in [15]. Besides, the max response in assay [14] was -0.572%.
As to `CC(C)(C)c1ccccc1O`, the Potency in [1] was over 92 µM. For the same compound, the Potency result in [16], in assay [17], in assay [2], in assay [3], in assay [4] and in [5] was “inactive” throughout. The Potency entry in assay [6], in assay [7], in assay [9], in [11] and in assay [13] was “inactive” throughout. Besides, the call in assay [18], in [19] and in assay [15] was inactive. Further, in [12], the activation was -0.0104% and -1.11%. In addition, the max response in assay [14] was -1.16% and -0.87%.
With `BrC(Br)Br`, the Potency in assay [1] is over 92 µM. Further, the Potency result in [20], in assay [17], in assay [2], in [3], in assay [5] and in [6] was “inactive” each time. For the same compound, the Potency entry in [8], in assay [9], in [10], in [11] and in assay [13] was “inactive” in each case. The outcome in assay [19] and in assay [15] was inactive. The activation in assay [12] is 0.744%. Besides, the max response in assay [14] is 0.0785%.
As for `O=C(O)C(Cl)Br` (centres undefined), the Potency result in assay [16], in assay [20], in [2], in assay [3], in assay [4] and in [5] was “inactive” in each case. In addition, the Potency result in assay [6], in assay [7], in [8], in [9], in assay [10] and in assay [11] was “inactive” throughout. Further, the Potency result in assay [13] was “inactive”. In addition, the compound was classed as inactive in assay [18] and in assay [15]. The activation in assay [12] was 0.434%. The max response in assay [14] was -1.1%.
As to `CCC#N`, in assay [1], the Potency was over 92 µM. In addition, the Potency result in assay [16], in assay [17], in assay [2], in [3], in assay [4] and in [5] was “inactive” throughout. Further, the Potency entry in assay [6], in assay [7], in assay [8], in [9], in assay [10] and in [11] was “inactive” throughout. In assay [13], the Potency entry is “inactive”. The compound was classed as inactive in assay [19] and in assay [15]. The activation in assay [12] was -1.07%. In addition, the max response in assay [14] was -2.01%.
